TEAD-YAP block: TEAD-YAP interaction inhibition, primary screen, TEAD-YAP interaction inhibitor project, luminescence, HEK-TIYL cells; TEAD-Gal4/YAP UAS-luciferase luminescence; inhibition, % at 9.12 µM; 640,000 compounds, 1.4% hits; in the data active = inhibition above about 32%
MITF primary: MITF inhibitors, primary screen, biochemical, AlphaScreen, human; Microphthalmia-associated transcription factor (Homo sapiens), O75030; AlphaScreen MITF homodimerization, bead proximity signal; inhibition, % at 2.6 µM; 650,000 compounds, 0.91% hits; in the data active = inhibition above about 50%
Target sequence (O75030 whole entry, looked up): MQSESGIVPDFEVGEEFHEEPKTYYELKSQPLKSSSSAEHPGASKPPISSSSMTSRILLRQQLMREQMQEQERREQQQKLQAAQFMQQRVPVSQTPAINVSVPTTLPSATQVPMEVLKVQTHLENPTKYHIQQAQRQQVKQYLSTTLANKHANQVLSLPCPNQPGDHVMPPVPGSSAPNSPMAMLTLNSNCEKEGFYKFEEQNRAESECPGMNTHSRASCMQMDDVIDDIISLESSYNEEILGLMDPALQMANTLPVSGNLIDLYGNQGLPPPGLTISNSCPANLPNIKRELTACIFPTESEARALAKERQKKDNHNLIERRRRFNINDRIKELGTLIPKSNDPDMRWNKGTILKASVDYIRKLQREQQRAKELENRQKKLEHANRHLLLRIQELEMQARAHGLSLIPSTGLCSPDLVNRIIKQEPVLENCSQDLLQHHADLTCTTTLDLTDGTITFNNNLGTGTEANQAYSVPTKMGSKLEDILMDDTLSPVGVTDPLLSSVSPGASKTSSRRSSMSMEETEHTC
GPR151 ag: activators of human GPR151, primary screen, cell-based, PathHunter beta-arrestin, luminescence; G-protein coupled receptor 151 (Homo sapiens), Q8TDV0; PathHunter beta-arrestin GPR151 cells; activation, % at 11.2 µM; 650,000 compounds, 1% hits; AID 1508602, 2020; in the data active = activation above about 4.9%
FBW7 act: FBW7 E3 ligase activators, primary screen, biochemical, AlphaScreen, human | AID 1259310, 2017 | normalized activity (activation), % at 26.1 µM | 650,000 compounds, 0.13% hits | F-box/WD repeat-containing protein 7 (Homo sapiens), Q969H0 | AlphaScreen FBW7–phospho-cyclin E peptide binding, activator screen; in the data active = normalized activity above about 1.9%;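 also: purified mutant Fbw7 with reduced substrate affinity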
Hits are given with their value. Compounds with a hit are over-represented: about 3.5% of the library has one in this group of screens.

Cc1ccc2nc(-c3ccccc3)c(-c3ccccc3)nc2c1 was read as TEAD-YAP block inactive, MITF primary inactive, GPR151 ag inactive and FBW7 act inactive.
`CCN(CC)S(=O)(=O)c1ccc(Cl)c(C(=O)OCc2ccco2)c1` gave TEAD-YAP block inactive, MITF primary inactive, GPR151 ag inactive and FBW7 act inactive.
For COc1ccc(C)cc1-n1c(C)cc(/C=C2/C(=N)N3C=C(C)SC3=NC2=O)c1C the results were TEAD-YAP block 50.9, MITF primary inactive, GPR151 ag inactive and FBW7 act inactive.
`CC(=O)Nc1cc(CNC2C3CC4CC(C3)CC2C4)cc(C(=O)N2CCN(C)CC2)c1` (centres undefined) gave TEAD-YAP block inactive, MITF primary inactive, GPR151 ag inactive and FBW7 act inactive.
For CCOC(=O)C1=CN(Cc2ccc(Cl)cc2)C=C(C(=O)OCC)C1c1ccccc1OC(C)C the results were TEAD-YAP block inactive, MITF primary inactive, GPR151 ag inactive and FBW7 act inactive.
Screening Cc1nnc(N(C(=O)c2cnccn2)c2ccccc2)s1 returned TEAD-YAP block 62, MITF primary inactive, GPR151 ag inactive and FBW7 act inactive.
COc1ccccc1C1CC(=O)Nc2cc3c(cc21)OCO3 (centres undefined) was read as TEAD-YAP block 52.8, MITF primary inactive, GPR151 ag inactive and FBW7 act inactive.
COCCCNC(=O)c1ccc2c(c1)N=C(C)c1c(C)ccc(C)c1S2 was read as TEAD-YAP block 56, MITF primary inactive, GPR151 ag inactive and FBW7 act inactive.
Screening CCC1=NN2C(=N)/C(=C/c3cc(Br)c(OCCOc4ccc(C)cc4)c(OC)c3)C(=O)N=C2S1 returned TEAD-YAP block inactive, MITF primary 61.3, GPR151 ag inactive and FBW7 act inactive.
Screening Cc1onc(-c2c(Cl)cccc2Cl)c1C(=O)Nc1cccc(F)c1 returned TEAD-YAP block inactive, MITF primary inactive, GPR151 ag inactive and FBW7 act inactive.
For Nc1ccc2oc(-c3ccccc3Cl)nc2c1 the results were TEAD-YAP block 42, MITF primary inactive, GPR151 ag inactive and FBW7 act inactive.
`Cn1ncc(Cl)c1C(=O)Nc1ccc2nc(NC(=O)C3CCCCC3)sc2c1` gave TEAD-YAP block 57.3, MITF primary inactive, GPR151 ag inactive and FBW7 act inactive.
`O=C(Nc1ccc2c3c(cccc13)CC2)c1cc(Br)ccc1Cl` gave TEAD-YAP block 55, MITF primary inactive, GPR151 ag inactive and FBW7 act inactive.
`Cc1cc(C)c2oc(-c3cccc(NC(=O)COc4cc(C)c(Cl)c(C)c4)c3)nc2c1` gave TEAD-YAP block 42.4, MITF primary inactive, GPR151 ag inactive and FBW7 act inactive.
`Oc1ccc(C2CC(c3c(O)ccc4ccccc34)=NN2)cc1` (centres undefined) gave TEAD-YAP block 88, MITF primary inactive, GPR151 ag inactive and FBW7 act inactive.
`O=C(CSc1nc(-c2ccco2)cc(C(F)(F)F)n1)Nc1cccnc1` gave TEAD-YAP block 48, MITF primary inactive, GPR151 ag inactive and FBW7 act inactive.
CCCCn1c(SCc2cccc([N+](=O)[O-])c2)nc2ccsc2c1=O was read as TEAD-YAP block inactive, MITF primary inactive, GPR151 ag inactive and FBW7 act inactive.
For Cc1ccc2c(c1C)NC(C(=O)O)C1CC=CC21 (centres undefined) the results were TEAD-YAP block inactive, MITF primary 65, GPR151 ag inactive and FBW7 act inactive.
O=C(NCc1csc(-c2cccs2)n1)c1ccco1 was read as TEAD-YAP block inactive, MITF primary inactive, GPR151 ag inactive and FBW7 act inactive.
Cc1ccc(S(=O)(=O)Nc2ccc(Cl)c3cccnc23)cc1 was read as TEAD-YAP block 58, MITF primary inactive, GPR151 ag inactive and FBW7 act inactive.
Screening COc1ccc(C(=O)Nc2sc3c(c2C(=O)O)CCC3)cc1 returned TEAD-YAP block 40, MITF primary inactive, GPR151 ag inactive and FBW7 act inactive.
For COc1cc(-c2nnc(COc3nncc4ccccc34)o2)cc(OC)c1OC the results were TEAD-YAP block inactive, MITF primary inactive, GPR151 ag inactive and FBW7 act inactive.

Screening data: PubChem, The Scripps Research Institute Molecular Screening Center
